# About 2,700 (4%) of roughly 68,000 compounds showed an effect of 50% or more. The sample as a whole holds a higher share of strong results than the screen did.
# Test system: Plasmodium berghei
# Assay: Screen against P. berghei liver stage (PbLuc), transformed with Luciferase, at 2uM
# Type: functional, HepG2
# Conditions: tested at 2 uM
row,SMILES,INHIBITION [%]
1,COc1ccc2c(c1)CN(Cc1ccco1)C(=O)CCN2CC(C)(C)O,-35.52
2,CN(Cc1ccc(Cl)cc1)S(=O)(=O)N(C)Cc1cnn(C)c1,-2.86
3,CCN1CC(C(=O)NCc2noc(Cc3ccccc3)n2)CCC1=O (stereo unspecified),-17.86
4,COC(=O)CNC(=O)c1scnc1C,-7.24
5,O=C(Cn1cnc(NC(=O)CC2CCCC2)n1)NCc1ccccc1,67.59
6,Cc1cc(C(F)(F)F)nc(CNC(=O)CCC2CCCN(C)C2)n1 (stereo unspecified),-28.09
7,Fc1ccc2nc([C@H]3CCNC3)[nH]c2c1,-11.34
8,O=C(O)CCC(=O)N1CCN(CC2CC2)c2ncccc2C1,18.6
9,CC(=O)NCCC1CCCCN1S(=O)(=O)c1ccc2ccccc2c1 (stereo unspecified),29.89
10,Cc1nnc(CNC(=O)[C@@H]2C[C@H](NC(=O)C(C)(C)C)CN2C)[nH]1,-4.77
11,CCc1nc2c(NCC3COc4c(cccc4OC)C3)ncnc2o1 (stereo unspecified),1.39
12,CN(Cc1ccc2nonc2c1)C(=O)CCc1cc2n(n1)CCCNC2,-3.87
13,CNC(=O)COC1COC2(CCN(c3ccc(C)nn3)CC2)C1 (stereo unspecified),-37.31
14,Cc1nn(C)c(C)c1C1COCCN1C(=O)c1cc(F)ccc1F (stereo unspecified),21.52
15,Cc1cc(C)c(CNC(=O)NCc2ccc3c(c2)CCC3)c(=O)[nH]1,-7.02
16,Cc1nccc(C2CN(C(=O)c3cncnc3)C2)n1,38.22
17,Cc1cc(C(=O)N2C[C@@H](C(=O)O)[C@H](C(C)C)C2)cs1,-3.66
18,CCCS(=O)(=O)NC(=O)c1cc(C)n(-c2ccccc2)n1,-1.29
19,Cc1noc([C@H]2COC[C@H]3CN(C(=O)Cc4ccccc4F)C[C@H]32)n1,15.89

row,SMILES,INHIBITION [%]
1,O=C(Nc1cccnc1)c1ccc(-n2cncn2)nn1,-7.69
2,Cc1ccccc1C1CCCN(C(=O)c2c[nH]c(=O)c(Cl)c2)C1 (stereo unspecified),23.16
3,CN(CC(N)=O)C(=O)CCCn1ccc2cc(Cl)ccc21,28.42
4,CCOC(=O)C(C)Nc1ccc(CCN2CCOCC2)cc1 (stereo unspecified),-48.91
5,Cc1ccc(CN(CCCn2ccnc2)Cc2cc(F)ccc2F)s1,20.71
6,C=C(C)COc1cccc(CN(C)C(C)c2nccs2)c1 (stereo unspecified),-10.78
7,O=C(c1ccco1)N1CC[C@@H]2O[C@H](COCCN3CCCC3)CC[C@@H]21,15.88
8,Cc1ccc(C)c(CC(=O)NC2CCCS(=O)(=O)C2)c1 (stereo unspecified),57.75
9,Cc1ccc(-n2ccnc2-c2cn(C3CCNCC3)nn2)c(Cl)c1,36.26
10,O=c1[nH]c(NC2CCCC2)nc2nccc(-c3ccsc3)c12,-18.11
11,CCCOc1ncccc1CNc1nnc(C)c(C)c1C#N,42.12
12,Cc1ccc(CN2CCOC3(COCCN(C(C)C)C3)C2)s1 (stereo unspecified),-9.22
13,O=C1CC[C@H]2CN(Cc3cccc(F)c3)CC[C@H]2N1CCc1c[nH]cn1,-13.3
14,O=C(Cc1cccs1)N1C[C@H]2CC[C@@H](C1)N(Cc1ccccn1)C2=O,14.63
15,CCCc1cc(CNC2CCN(c3nc(C)cc(C)n3)CC2)on1,58.59
16,CCOC(=O)N1CCC(Oc2ccc(C(F)(F)F)cn2)CC1,30.98
17,CN1CC2(CNCCN(C(=O)Nc3ccccc3)C2)CC1=O (stereo unspecified),56.21
18,CS(=O)(=O)Cc1ccc(Cl)c(NCc2noc(C3CC3)n2)c1,-22.2
19,O=C(NCc1cccc(F)c1F)c1cc(CN2CCCC(O)C2)on1 (stereo unspecified),-81.33

row,SMILES,INHIBITION [%]
1,Cc1ccc(C(CNCc2cccc3c2OCO3)N2CCOCC2)o1 (stereo unspecified),71.53
2,COc1cc(C2(C(=O)NCCn3ccnc3)CCCC2)ccc1C,-64.32
3,O=C(NC1CC1)N1C[C@H]2CN(c3ccccc3)C(=O)[C@H]2C1,-0.9
4,O=C(CCOc1ccccc1)N1CCCC(n2cncn2)C1 (stereo unspecified),33.5
5,CC1CCC(O)(CSc2nnnn2C)CC1 (stereo unspecified),4.91
6,CCN(C)C[C@@H]1CN(C(=O)c2cc(-c3ccc(F)cc3)n[nH]2)C[C@@H]1CO,54.49
7,CC(C)c1noc(C(C)N2CCN(Cc3ccsc3)CC2)n1 (stereo unspecified),60.31
8,O=C1[C@H]2CN(C3CCOCC3)C[C@H]2CN1Cc1cccc(F)c1,66.67
9,CCc1noc(CS(=O)(=O)c2cccc(OC)c2)n1,38.33
10,CC(C)c1cc(C(=O)NCCCN(C)C)nc(N2CCCC2)n1,27.54
11,CCc1csc(CNC2CCN(Cc3ccccc3)C2)n1 (stereo unspecified),50.59
12,CC(C)(C(=O)N1CCC(CS(N)(=O)=O)CC1)c1ccccc1F,30.06
13,O=C(NC1CCCC1)c1nc(COc2ccc3c(c2)OCO3)no1,-11.86
14,Cc1ccc2c(c1)SCC(=O)N2CC(=O)N1CCCC1c1cc(C)no1 (stereo unspecified),28.73
15,O=C(Nc1cnn(COc2ccc(F)cc2Cl)c1)C1CC1,25.24
16,COCC(=O)NC[C@H]1C[C@@H]2CCN1C[C@@H]2c1cc(-c2cccs2)nn1C,27.65
17,COc1cccc(Cn2cc(N3C(=O)[C@H]4CCCC[C@H]4C3=O)cn2)c1,-3.8
18,CCCS(=O)(=O)NC(=O)c1ccc(-n2nc(C)cc2C)cc1,59.04
